The results in this text go back to PubChem BioAssay (EPA / NIEHS).

SMILES strings stand for the structures. Inconclusive results are not listed. Active and inactive are the calls of the source. The calls were made as follows, unless noted: active = hit-call score of the fitted dose curve at least 0.9, where 1 is the maximum; inactive = score below 0.9.

Experiment [1] has as its target Estrogen receptor (Homo sapiens) (UniProt P03372). Nature of the experiment: CCTE_Deisenroth_AIME_384WELL_LUC_Inactive: CCTE's 384-well Estrogen Receptor Transactivation Assay without AIME metabolic competence (ERTA luciferase; metabolism negative), Deisenroth Lab (AID 2284038; active = hit-call score of the fitted dose curve at least 0.9, where 1 is the maximum;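 also: VM7Luc4E2 breast cells given medium preincubated 2 h with S9-free microspheres; hits raise estrogen receptor luciferase signal so potencies reflect agonists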). The procedure, abridged:
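Chemicals (10-point series, 0.002 - 200 uM) were incubated 2 hours with alginate-water microsphere lids lacking S9, then the conditioned medium was transferred to VM7Luc4E2 breast cells for 24 hour. Luciferase induction was read by bioluminescence, fitted upward relative to 17beta-estradiol.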

A short description of experiment [2]: CCTE_Deisenroth_AIME_384WELL_CTox_Inactive: Cytotoxicity Assessment (CTOX) in CCTE's 384-well Estrogen Receptor Transactivation Assay without AIME metabolic competence (metabolism negative), Deisenroth Lab (AID 2284039; active = hit-call score of the fitted dose curve at least 0.9, where 1 is the maximum;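 also: cell viability via live-cell protease substrate cleaved to fluorescent probe; cells exposed 24 h to medium preincubated 2 h with alginate-water beads without S9; loss of fluorescence signal means loss of viability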). The procedure, abridged: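 VM7Luc4E2 cells, metabolism-negative arm: test chemicals (0.002–200 uM, 10 points) pre-incubated 2 h with alginate-water microspheres, then medium transferred to cells for 24 h. Viability read as protease-substrate cleavage to fluorescent probe; loss-of-signal, bidirectional fitting.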

Experiment [3] addresses Estrogen receptor (Homo sapiens) (UniProt P03372). As to the kind of experiment: CCTE_Deisenroth_AIME_384WELL_LUC_Shift: CCTE's 384-well Estrogen Receptor Transactivation Assay with AIME metabolic competence data shift (ERTA luciferase; difference in metabolism positive and negative), Deisenroth Lab (AID 2284041).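 Also: shift is response with S9 minus without S9 so positive means metabolism raised ER signal.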 In a few lines:
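Chemicals (0.002–200 uM, 10 points) pre-incubated 2 h with alginate-encapsulated induced male Sprague Dawley rat liver S9 or S9-free, then medium applied 24 h to VM7Luc4E2 cells; luciferase. Endpoint is per-concentration difference, S9-positive minus negative.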

A further experiment has as its system DIO2 (gene 1734). As to the kind of experiment: CCTE_GLTED_hDIO2: CCTE's human Deiodinase 2 (DIO2) Inhibition Assay, Great Lakes Toxicology and Ecology Division (GLTED) Lab (AID 2284050; active = hit-call score of the fitted dose curve at least 0.9, where 1 is the maximum). In a few lines: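 Cell-free human DIO2 enzyme was incubated with test chemical for 3 h; iodide liberated from substrate was then quantified by the Sandell-Kolthoff reaction (absorbance), run in triplicate. Loss of signal versus DMSO baseline indicated inhibition.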

The next experiment concerns DIO3 (gene 1735). Nature of the experiment: CCTE_GLTED_hDIO3: CCTE's human Deiodinase 3 (DIO3) Inhibition Assay, Great Lakes Toxicology and Ecology Division (GLTED) Lab (AID 2284055; active = hit-call score of the fitted dose curve at least 0.9, where 1 is the maximum;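 also: potency is for inhibition seen as loss of released iodide signal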). The procedure, abridged:
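Cell-free assay with human DIO3 enzyme produced by adenovirus expression; enzyme incubated with test chemical for 3 hours. Liberated iodide then measured by Sandell-Kolthoff absorbance; loss of signal versus DMSO baseline indicates inhibition, run in triplicate.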

Experiment [4] can be described thus: CCTE_Shafer_MEA_acute_LDH: CCTE's Lactate Dehydrogenase Assay for Cytotoxicity in the Neural Acute Assay, Shafer Lab (AID 2284086; active = hit-call score of the fitted dose curve at least 0.9, where 1 is the maximum;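 also: active means LDH release rises above DMSO vehicle level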). In a few lines:
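Primary rat cortical neurons on 48-well MEA plates, treated on day 13 or 15 post-plating. After the 40-min recording with compound, medium LDH release was read by absorbance at 490 nm. Gain of signal was fitted against DMSO negative control.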

Experiment [5] is described as follows: CCTE_Shafer_MEA_dev_burst_rate: CCTE's Neural Network Formation Assay for Burst Rate, Shafer Lab (AID 2284042). In a few lines:
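Primary rat cortical neurons on PEI-coated 48-well MEA plates (laminin added with cells at plating) (16 electrodes/well), exposed from plating to day 12, dosing renewed at DIV 5 and 9. Burst rate averaged over active electrodes, recorded DIV 5, 7, 9, 12, summarized as AUC; loss versus DMSO.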

A short description of experiment [6]: CCTE_Shafer_MEA_dev_per_burst_interspike_interval: CCTE's Neural Network Formation Assay for Burst Interspike Interval, Shafer Lab (AID 2284044).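 Also: mean spike spacing inside bursts as AUC over recordings on days 5 7 9 12.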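 As to AC50: potency for a decrease of within-burst interspike interval below DMSO level.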 The procedure, abridged: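 Spontaneous activity of maturing rat cortical networks is recorded on DIV 5, 7, 9 and 12 under chronic compound exposure beginning at plating. Endpoint: burst interspike interval well-mean, collapsed into trapezoidal AUC and fitted in the negative direction relative to DMSO.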

A short description of experiment [7]: CCTE_Shafer_MEA_dev_burst_duration_mean: CCTE's Neural Network Formation Assay for Mean Burst Duration, Shafer Lab (AID 2284045). The procedure, abridged:
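Primary rat cortical neurons on 48-well 16-electrode MEA plates, exposed from day 0 with renewal at DIV 5 and 9; spontaneous activity recorded on days 5, 7, 9, 12. Well-mean burst duration across bursting electrodes, collapsed as trapezoidal AUC; DMSO baseline.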

Experiment [8] in a line: CCTE_Shafer_MEA_dev_interburst_interval_mean: CCTE's Neural Network Formation Assay for Mean Interburst Interval, Shafer Lab (AID 2284046).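 Also: well-mean interburst interval of bursting electrodes as AUC over four recording days; curve fitted for decrease in interburst interval relative to DMSO.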 The procedure, abridged: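 Recordings on days 5, 7, 9 and 12 give well-mean interburst interval across actively bursting electrodes, summarized as area under the curve. Cultures: rat cortical neurons, continuous exposure from day 0, compound renewed at feeds; decrease analyzed versus DMSO.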

Experiment [9] in a line: CCTE_Shafer_MEA_dev_inter_network_spike_interval_mean: CCTE's Neural Network Formation Assay for Mean Inter-network Spike Interval, Shafer Lab (AID 2284047).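 As to AC50: potency for a decrease in mean inter-network spike interval below DMSO.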 In a few lines: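 Primary rat cortical neurons on 16-electrode MEA wells, exposed from plating day 0 through DIV 12, compound renewed at DIV 5 and 9 media changes. Mean interval between network-spike peaks recorded DIV 5, 7, 9, 12; collapsed as trapezoidal AUC, fitted downward versus DMSO.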

A short description of experiment [10]: CCTE_Shafer_MEA_dev_network_spike_number: CCTE's Neural Network Formation Assay for Number of Network Spikes, Shafer Lab (AID 2284048).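 Also: synchronized bursts across electrodes counted on days 5 7 9 12 and integrated as AUC.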 In a few lines:
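Primary rat cortical neurons on PEI/laminin 48-well MEA plates, dosed from plating day 0 for 12 days, renewed at DIV 5 and 9. Network spike counts recorded DIV 5, 7, 9, 12, collapsed as trapezoidal AUC; DMSO baseline.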

Experiment [11] can be described thus: CCTE_Shafer_MEA_dev_network_spike_peak: CCTE's Neural Network Formation Assay for Mean Number of Electrodes in Network Spike, Shafer Lab (AID 2284049).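 Also: fitted for loss of signal meaning fewer electrodes in network spikes than DMSO.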 The procedure, abridged:
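Network-spike peak electrode count from recordings on days 5, 7, 9 and 12 was combined as trapezoidal area under the curve. Rat cortical cultures were treated continuously from plating, with compound renewed at each feed (DIV 5, 9); fits versus DMSO.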

Experiment [12] can be described thus: CCTE_Shafer_MEA_dev_spike_duration_mean: CCTE's Neural Network Formation Assay for Mean Spike Duration, Shafer Lab (AID 2284051).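 Also: mean network spike duration pooled as area under curve over DIV 5 to 12 recordings.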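 As to AC50: potency for a decrease in mean network spike duration versus DMSO.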 The procedure, abridged:
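Primary rat cortical neurons on 16-electrode MEA wells (PEI-coated, laminin in plating drop), exposed from plating through DIV 12 with compound renewed at DIV 5 and 9. Mean network-spike duration recorded DIV 5, 7, 9, 12; trapezoidal AUC across days, DMSO baseline.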

Experiment [13] in a line: CCTE_Shafer_MEA_dev_network_spike_duration_std: CCTE's Neural Network Formation Assay for Standard Deviation of Network Spike Duration, Shafer Lab (AID 2284052).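 Also: area under curve of spike duration SD across recording days 5 to 12; hits are decreases in network spike duration SD versus DMSO vehicle.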 In a few lines: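 Primary rat cortical neurons on PEI-coated 16-electrode MEA wells, exposed from plating day 0 through day 12 with compound renewed at DIV 5 and 9. Network spike duration SD recorded on days 5, 7, 9, 12, collapsed as trapezoidal AUC; loss-of-signal fit versus DMSO.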

A short description of experiment [14]: CCTE_Shafer_MEA_dev_per_network_spike_spike_number_mean: CCTE's Neural Network Formation Assay for Mean Number of Spikes in a Network Spike, Shafer Lab (AID 2284053).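 As to AC50: fitted as decrease in spikes per network spike relative to DMSO.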 The procedure, abridged:
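Primary rat cortical neurons on 48-well, 16-electrode MEA plates were exposed from plating to DIV 12, with dosing renewed on DIV 5 and 9. Spikes per network spike (0.05 s peak window) were recorded on DIV 5, 7, 9 and 12 and collapsed as trapezoidal AUC versus DMSO.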

Experiment [15] in a line: CCTE_Shafer_MEA_dev_per_network_spike_spike_percent: CCTE's Neural Network Formation Assay for Percent of Spikes in a Network Spike, Shafer Lab (AID 2284054). The procedure, abridged: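 Rat primary cortical neurons were grown on 48-well MEA plates (16 electrodes/well), exposed from plating day 0 through day 12, with treatment renewed on DIV 5 and 9. Percent of spikes within 0.05 s network-spike peaks was measured, summarised as AUC across days 5, 7, 9, 12.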

Experiment [16] is described as follows: CCTE_Shafer_MEA_dev_LDH: CCTE's Lactate Dehydrogenase Assay for Cytotoxicity in the Neural Network Formation Assay, Shafer Lab (AID 2284068; active = hit-call score of the fitted dose curve at least 0.9, where 1 is the maximum;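 also: exposure for twelve days from plating with re-dosing on DIV 5 and 9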). In a few lines: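 Primary rat cortical neurons were plated on PEI/laminin MEA plates and exposed from day 0 for twelve days, with compound renewed at DIV 5 and 9. Cytotoxicity was determined by spectrophotometric LDH assay relative to DMSO.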

Experiment [17] in a line: CCTE_Shafer_MEA_dev_AB: CCTE's Alamar Blue Assay for Cytotoxicity in the Neural Network Formation Assay, Shafer Lab (AID 2284083; active = hit-call score of the fitted dose curve at least 0.9, where 1 is the maximum;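 also: twelve days of exposure from plating with re-dosing on DIV 5 and 9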). In a few lines:
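Primary rat cortical neurons on PEI-coated 48-well MEA plates, 1.5 x 10^5 cells/well in laminin drop; compound exposure from day 0 of plating for twelve days, renewed at medium changes on DIV 5 and 9. Viability read as resazurin reduction by fluorescence, relative to DMSO.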

Experiment [18] in a line: CCTE_Shafer_MEA_dev_mutual_information_norm: CCTE's Neural Network Formation Assay for Mutual Information Normalization, Shafer Lab (AID 2284091). The procedure, abridged:
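Primary rat cortical neurons on PEI-coated 48-well MEA plates, 1.5 x 10^5 cells/well, exposed from day 0 through day 12 with re-dosing at DIV 5 and 9. Mutual information between electrodes recorded days 5, 7, 9, 12; trapezoidal AUC, loss-of-signal fit versus DMSO.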

Chain of Estrogen receptor (Homo sapiens) (P03372 whole entry, looked up): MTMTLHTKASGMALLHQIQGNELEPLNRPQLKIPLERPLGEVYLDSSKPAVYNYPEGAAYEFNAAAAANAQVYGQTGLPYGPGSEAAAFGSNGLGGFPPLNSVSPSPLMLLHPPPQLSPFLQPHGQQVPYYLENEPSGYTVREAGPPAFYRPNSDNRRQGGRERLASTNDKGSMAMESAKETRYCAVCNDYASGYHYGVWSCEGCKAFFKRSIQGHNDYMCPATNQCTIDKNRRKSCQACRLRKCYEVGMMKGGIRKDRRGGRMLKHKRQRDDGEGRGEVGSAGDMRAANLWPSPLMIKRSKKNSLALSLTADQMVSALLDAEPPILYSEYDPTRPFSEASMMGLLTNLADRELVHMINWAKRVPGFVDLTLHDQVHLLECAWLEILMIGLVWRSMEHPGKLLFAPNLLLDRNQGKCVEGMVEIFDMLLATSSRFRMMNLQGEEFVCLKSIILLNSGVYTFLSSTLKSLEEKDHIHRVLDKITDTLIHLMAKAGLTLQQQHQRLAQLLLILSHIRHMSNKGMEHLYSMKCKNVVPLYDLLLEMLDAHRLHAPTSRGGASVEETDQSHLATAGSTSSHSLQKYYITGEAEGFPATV

As usually defined, the AC50 is the concentration at which the activity in the assay is half-maximal. Take `COc1cccc(-c2ccc(/C=C\CN3CCCCCC3)cc2Cl)c1`: the outcome in [1], in experiment [2], in experiment [3] and in experiment [4] was inactive. The half-maximal activity concentration (AC50) in the experiment with DIO2 (gene 1734) was 77700 nM (active); in the experiment on DIO3 (gene 1735), 32800 nM (active).
With `CCOc1cccc(-n2cc(C(=O)N3CCN(c4cc(C(=O)O)c5ccccc5c4)CC3)nc2-c2ccc(C)cc2)c1`, the half-maximal activity concentration (AC50) in the experiment on DIO2 (gene 1734) is 100000 nM (active); with DIO3 (gene 1735), 140000 nM (active).
As for `COc1ccc(-n2nc(C(F)F)cc2-c2ccc(S(C)=O)cc2)cc1` (stereo not given), the outcome in [5], in [6], in [7], in experiment [8], in experiment [9] and in experiment [10] was inactive. In addition, the call in experiment [13], in [14], in [15], in experiment [17] and in experiment [18] was inactive. The values for the AC50 in experiment [11], in [12] and in experiment [16] were 1980 nM (active), 1980 nM (active) and 603 nM (active), respectively.
Regarding `O=P(OC(CCl)CCl)(OC(CCl)CCl)OC(CCl)CCl`, the outcome in experiment [5], in experiment [6], in experiment [7], in experiment [8], in experiment [9] and in experiment [10] was inactive. Further, the outcome in experiment [12], in [13], in experiment [14], in experiment [15], in experiment [16] and in [17] was inactive. Besides, the compound was classed as inactive in experiment [4] and in experiment [18]. Also, the AC50 in experiment [11] is 2980 nM (active).
For `CCCCCCc1ccc(O)cc1O`, in experiment [2], the AC50 was 162000 nM (active). In addition, the compound was called inactive in [4].
Consider `CCCCCCCCCCCCc1ccccc1`, for which the result in [4] was inactive.
For `O=C(O)c1cc(N=Nc2ccc(S(=O)(=O)Nc3ccccn3)cc2)ccc1O`, in experiment [2], the AC50 is 49700 nM (active). The call in [4] was inactive.
Take `O=C(OC[C@H]1O[C@@H](OC(=O)c2cc(O)c(O)c(OC(=O)c3cc(O)c(O)c(O)c3)c2)[C@H](OC(=O)c2cc(O)c(O)c(OC(=O)c3cc(O)c(O)c(O)c3)c2)[C@@H](OC(=O)c2cc(O)c(O)c(OC(=O)c3cc(O)c(O)c(O)c3)c2)[C@@H]1OC(=O)c1cc(O)c(O)c(OC(=O)c2cc(O)c(O)c(O)c2)c1)c1cc(O)c(O)c(OC(=O)c2cc(O)c(O)c(O)c2)c1`: the AC50 with DIO2 (gene 1734) is 22400 nM (active); in the experiment with DIO3 (gene 1735), 14800 nM (active).
On to `CC[C@H](C)C(=O)O[C@H]1C[C@@H](C)C=C2C=C[C@H](C)[C@H](CC[C@@H]3C[C@@H](O)CC(=O)O3)[C@H]21`, for which the result in [5], in experiment [7], in experiment [10], in experiment [13] and in experiment [18] was inactive. Besides, the AC50 was 2900 nM (active) in experiment [6]; 2900 nM (active) in experiment [8]; 1980 nM (active) in experiment [9]; 1560 nM (active) in [11]; 82500 nM (active) with DIO2 (gene 1734); 2550 nM (active) in [12]. For the same compound, the AC50 was 2220 nM (active) in [14]; 1770 nM (active) in experiment [15]; 100000 nM (active) in the experiment with DIO3 (gene 1735); 956 nM (active) in experiment [16]; 10000 nM (active) in experiment [17].
